Experimental data: PubChem BioAssay AID504339 (National Center for Advancing Translational Sciences (NCATS), 2011)
Hit rate of the full screen: of about 390,000 compounds, about 17,000 (4.4%) were called active. Another 8% or so got no clear call; they are omitted. Shown is part of a subset that was picked to be rich in actives. Values without a mark were called inactive. Calls follow the shape of the dose curve; as a rule, active = well fitted inhibition curve with a large enough effect; inconclusive = small, poorly fitted or top-dose-only effect; inactive = no such curve, though single readings can be large or run the other way.

Each compound was assayed against Lysine-specific demethylase 4A (Homo sapiens) (UniProt O75164) (assay: qHTS Assay for Inhibitors of JMJD2A-Tudor Domain). Conditions: AlphaScreen JMJD2A-Tudor / H3K4me3 peptide binding; series mostly up to 114 µM; activity change, negative = inhibition: at the top concentration.
Chain of Lysine-specific demethylase 4A (Homo sapiens) (O75164 whole entry, looked up, the tested form may be a part): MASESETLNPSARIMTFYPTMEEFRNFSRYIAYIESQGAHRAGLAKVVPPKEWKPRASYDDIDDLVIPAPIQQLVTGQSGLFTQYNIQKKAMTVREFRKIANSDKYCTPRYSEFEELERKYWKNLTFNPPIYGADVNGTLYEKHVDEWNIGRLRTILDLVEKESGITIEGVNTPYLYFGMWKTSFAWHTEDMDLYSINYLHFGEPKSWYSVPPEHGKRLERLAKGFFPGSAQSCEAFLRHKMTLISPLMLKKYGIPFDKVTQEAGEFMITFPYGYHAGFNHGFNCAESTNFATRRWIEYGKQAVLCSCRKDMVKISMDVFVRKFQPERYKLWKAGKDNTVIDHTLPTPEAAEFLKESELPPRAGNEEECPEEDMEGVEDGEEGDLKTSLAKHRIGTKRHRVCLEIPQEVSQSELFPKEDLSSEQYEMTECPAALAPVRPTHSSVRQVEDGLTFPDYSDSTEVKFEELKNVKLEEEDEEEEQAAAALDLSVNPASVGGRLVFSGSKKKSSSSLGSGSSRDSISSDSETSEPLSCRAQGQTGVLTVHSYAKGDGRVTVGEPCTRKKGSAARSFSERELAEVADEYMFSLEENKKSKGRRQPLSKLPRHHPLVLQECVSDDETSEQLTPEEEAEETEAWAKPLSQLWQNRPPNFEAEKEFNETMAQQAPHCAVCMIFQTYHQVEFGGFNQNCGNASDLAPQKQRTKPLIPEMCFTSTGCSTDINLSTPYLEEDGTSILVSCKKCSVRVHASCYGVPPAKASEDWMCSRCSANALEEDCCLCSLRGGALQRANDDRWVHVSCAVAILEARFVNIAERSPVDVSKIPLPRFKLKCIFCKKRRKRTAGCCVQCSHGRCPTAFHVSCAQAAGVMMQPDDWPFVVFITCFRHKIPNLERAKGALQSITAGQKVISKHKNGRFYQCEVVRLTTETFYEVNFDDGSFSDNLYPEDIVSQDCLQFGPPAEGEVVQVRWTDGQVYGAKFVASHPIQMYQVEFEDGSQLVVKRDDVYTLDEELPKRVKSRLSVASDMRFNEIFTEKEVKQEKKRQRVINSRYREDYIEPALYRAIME
% is scaled to controls: 0 for no effect and ±100 for the full control effect; potency is read from the fitted curve at half-maximal effect.
Also: nearly all actives have a fitted effect of over 50% in size.

Compound	activity change, negative = inhibition	Potency
Cc1ccc2sc(N(Cc3cccnc3)C(=O)C3COc4ccccc4O3)nc2c1C (stereo not drawn)	-15.6%	–
O=C(CCS(=O)(=O)c1ccc2c(c1)NC(=O)CO2)Nc1cccc(C(F)(F)F)c1	-2.96%	–
O=C(Nc1ccccc1)Oc1cccc2cccnc12	–	15.8 µM (active)
CCCn1c2ccccc2c2cnn(CC(=O)NCC3CCN(Cc4ccc(C)cc4)CC3)c(=O)c21	-28.4%	–
O=C(O)c1ccc2c(c1)N(Cc1ccc(F)cc1)C(=O)c1ccccc1S2=O (stereo not drawn)	-20.8%	–
COc1ccc(Cl)cc1NC(=O)CSc1nc(=O)[nH]c2c1CCCC2	-2.27%	–
COc1cc(NC(=O)Cn2nc(-c3ccc(C)c(C)c3)ccc2=O)cc(OC)c1	-12.3%	–
C#CCOCCOCCOCCNc1nc(N2CCN(C(=O)[C@H](CCCCN)n3cc([C@@H](N)C(C)CC)nn3)CC2)nc(N2CCN(C(=O)[C@H](Cc3ccc(O)cc3)n3cc([C@@H](N)C(C)CC)nn3)CC2)n1 (stereo partly drawn)	–	44.7 µM (active)
O=C(NC1CC(=O)N(c2ccc(F)cc2)C1)c1cccs1 (stereo not drawn)	1.62%	–
CC(=O)c1ccc(NC(=O)COc2ccccc2-c2nc(-c3ccccc3)no2)cc1	-25.5%	–
CCCCC(=O)NC(c1ccc(OC)c(OC)c1)c1ccc2cccnc2c1O (stereo not drawn)	–	56.2 µM (active)
O=C(O)c1ccc(Cn2c(SCc3ccc(F)cc3)nc3ccncc32)cc1	7.64%	–
COc1cccc(Nc2nc3ccccc3c3nncn23)c1	8.56%	–
CCC(CO)Oc1cc(NCc2ccccc2)c2ncn(C3CCCC3)c2c1 (stereo not drawn)	–	56.2 µM (active)
COc1ccc(CCNC(=O)c2nn(C)c3c2CSc2ccccc2-3)cc1OC	-6.95%	–
CC1=C(c2ccc(Cl)cc2)S(=O)(=O)N=C1N1CCN(c2cc(C)ccc2C)CC1	-15.2%	–
COC(=O)c1cc(NC(=O)c2cnc(SC)nc2-c2ccccc2)cc(C(=O)OC)c1	-3.53%	–
Cc1ccc2nc(COc3ccccc3NC(=O)Nc3ccc(F)c(Cl)c3)cc(=O)n2c1	-14.3%	–
COc1ccc2oc(=O)c(-c3cn4c(n3)sc3cc(OC)ccc34)cc2c1	-17%	–
COc1ccc(C2=CC(c3ccccc3Cl)n3nc(-c4ccc(Cl)cc4)nc3N2)cc1 (stereo not drawn)	-22.8%	–
Cc1ccc(C(=O)Nc2ccc(OCc3cc(=O)n4c5c(sc4n3)CCCC5)cc2)cc1	6.29%	–

Compound	activity change, negative = inhibition	Potency
O=C(CSc1ncn[nH]1)Nc1nsc(-c2ccccc2)n1	-12.6%	–
O=C(COC(=O)c1ccccc1F)Nc1cc(S(=O)(=O)N2CCOCC2)ccc1N1CCCC1	-19.7%	–
CCn1cc2nc(SCc3cccc(F)c3)n(CCc3ccccc3)c(=O)c2n1	-13.6%	–
O=C(NC(c1ccco1)c1cc(Cl)c2cccnc2c1O)c1ccccc1 (stereo not drawn)	-23.4%	–
COc1ccccc1C(=O)NC(=O)COC(=O)c1ccco1	-12.8%	–
Cc1c(Cl)cccc1NC(=O)Cn1cc(C(=O)c2cccs2)c2ccccc21	6.87%	–
COc1cc(/C=N/O)cc(Br)c1OCc1cccc(Cl)c1	45.4%	–
COc1c(O)ccc2c1CN1CCc3cc4c(cc3C1C2)OCO4 (stereo not drawn)	–	44.7 µM (active)
Cc1cccc(N2CCN(C(=O)CCSCc3ccccc3F)CC2)c1C	5.2%	–
Cc1cccc(CSc2nc3ccncc3n2Cc2ccc(C(=O)O)cc2)c1	-4%	–
COc1ccc(NC(=O)CSc2nncc(=O)n2N)cc1OC	-11%	–
CC(C)Oc1ccc(CCc2nnc(SCC(=O)O)n2-c2ccccc2)cc1	-11.2%	–
Cc1ccc(OCC(O)CN2CCN(CC(O)COc3ccc(C)cc3Cl)CC2)c(Cl)c1 (stereo not drawn)	4.49%	–
Cc1cc(C)cc(NC(=O)NC2CCCCCCC2)c1	-2.76%	–
CCOc1ccccc1/C=N/Nc1nc2ccccc2o1	–	17.8 µM (active)
COc1ccc(Nc2ncc(C(=O)Nc3cc(C)ccc3OC)c3ccccc23)cc1	0.341%	–
COCCCn1c(Cc2csc(Nc3cccc(Cl)c3)n2)nnc1SCC(=O)OC1CCCCC1	–	44.7 µM (active)
CCOc1cc(/C=C2\C(=N)N3N=C(C)SC3=NC2=O)ccc1OCCOc1ccccc1	-0.685%	–
CSc1n[nH]c(=S)n1N	–	17.8 µM (active)
Cc1cc(C)nc(N(C#N)CC(=O)Nc2ccccc2)n1	-7.56%	–
O=c1[nH]c2ccccc2s1	-15%	–

Compound	activity change, negative = inhibition	Potency
CC1(C)SC2c3ccccc3C(=O)N2[C@@H]1C(=O)NCc1ccco1 (stereo partly drawn)	-15.6%	–
COc1ccc(NC(=O)COCc2cc(-c3ccco3)on2)cc1	0.321%	–
Cc1ccc(-n2nc(CO)c(C(=O)NCCc3ccccc3)n2)cc1	-23.3%	–
Cc1ccc(OCCOCCOc2ccc(Br)cc2/C=N\NC(=O)c2ccncc2)cc1	-16.9%	–
CC(C)(C)c1ccc(C(=O)Nc2ccc3c(c2)CCCN3C(=O)c2cccs2)cc1	-23.5%	–
COc1ccc(N2CCN(C(=O)CNC(=O)c3ccc(Br)o3)CC2)cc1	-12.5%	–
COC(=O)c1ccccc1NC(=O)C(Cc1ccccc1)N1Cc2ccccc2C1=O (stereo not drawn)	-12.9%	–
CCc1ccccc1N(CC(=O)NCC1CCCO1)C(=O)CCC(=O)Nc1nccs1 (stereo not drawn)	–	25.1 µM (active)
CCOc1ccccc1C(=O)NC1(C(F)(F)F)C(=O)Nc2c1c(=O)[nH]c(=O)n2-c1ccc(F)cc1 (stereo not drawn)	2.41%	–
Cn1ccc(=Nc2ccc(NC(=O)c3ccc(N=c4ccn(C)c5ccc([N+](=O)[O-])cc45)cc3)cc2)cc1	–	56.2 µM (active)
Cc1cc(NS(=O)(=O)c2ccc(NC(=O)c3ccccc3C)cc2)nc(C)n1	0%	–
Cc1cccc(NC(=O)Cn2c(C(F)(F)F)nc3ccccc32)c1C	-12.8%	–
COc1ccc(/C=N/N=C2/C(=O)Nc3ccccc32)cc1O	-12.8% [at 11.4 µM]	–
O=C1OC(C(=O)Nc2cccc(Br)c2)Cc2ccccc21 (stereo not drawn)	-5.15%	–
COc1ccc(N(CC(=O)NCC2CCCO2)C(=O)CCC(=O)Nc2nccs2)c(OC)c1 (stereo not drawn)	-22.1%	–
COc1ccc(COCC(O)CN2CCC(C(N)=O)CC2)cc1 (stereo not drawn)	1.99%	–
C/C(=N\N(C)C)c1ccc(OCCOc2ccc([N+](=O)[O-])cc2)cc1	–	44.7 µM (active)
COc1cccc(NC(=O)N2CCN(C(=O)c3nsc4ccccc34)CC2)c1	0%	–
Cc1ccc2c(=O)c(C(=O)c3ccc(Cl)cc3)cn(CC(=O)NC3CCCCC3)c2n1	-14.6%	–
C#CCOCCOCCOCCNc1nc(N2CCN(C(=O)[C@H](CCC(=O)O)n3cc(C(N)CO)nn3)CC2)nc(N2CCN(C(=O)[C@H](Cc3ccc(O)cc3)n3cc(C(N)[C@H](C)CC)nn3)CC2)n1 (stereo partly drawn)	–	28.2 µM (active)
Cc1ccc(-c2cnc(C3CC3)o2)cc1S(=O)(=O)Nc1cccc(C)c1C	-26.8%	–
